Bioassay records from PubChem BioAssay.
Rows were chosen to be rich in hits. Some 32% of all compounds tested hit in one or more screens of this group.
CYP2C9 activ: human CYP2C9 activators, primary screen, biochemical, luminescence. recombinant CYP2C9, luciferin-H conversion; active compounds read high; factor 1 = untreated enzyme, 0 = blocked. 1.4% of 96,000 active. activation factor at 5 µM;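 active = activation factor of 2 or more for CYP2C9 at a 5 µM dose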;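 note: 0 = sulfaphenazole-blocked wells and 1 = vehicle-only wells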
PostGolgi yeast: phenotypic screen on post-Golgi transport, primary screen | post-Golgi transport phenotypic cell assay | inhibition, % at 10 µM | 0.9% of 98,000 active | AID 739, 2007;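 note: yeast cells grown in 1536-well plates; yeast grown about 18 h at 30C before absorbance read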
CYP2C9 inhib: blockers of cytochrome P450 2C9 activity – biochemical, luminescence, ADME assay, primary screen. inhibition, % at 5 µM. AID 777, 2007. CYP2C9 Supersomes, luciferin-H conversion. 20% of 96,000 active;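 active = blocking of liver enzyme CYP2C9 beyond about 50% at 5 µM, limit read from the data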
CYP2C19 inh: blockers of cytochrome P450 2C19 activity – biochemical, luminescence, ADME assay, primary screen; P33261; CYP2C19 Supersomes, luciferin-H EGE luminescence, 30 min; inhibition, % at 5 µM; 21% of 96,000 active;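 active = CYP2C19 inhibition above a set limit at 5 µM in the primary screen, cut at about 50% in these data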;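 note: plate controls were negative control wells for no effect and 2.5 mM tranylcypromine positive control for full effect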
Target sequence (P33261 whole entry, looked up): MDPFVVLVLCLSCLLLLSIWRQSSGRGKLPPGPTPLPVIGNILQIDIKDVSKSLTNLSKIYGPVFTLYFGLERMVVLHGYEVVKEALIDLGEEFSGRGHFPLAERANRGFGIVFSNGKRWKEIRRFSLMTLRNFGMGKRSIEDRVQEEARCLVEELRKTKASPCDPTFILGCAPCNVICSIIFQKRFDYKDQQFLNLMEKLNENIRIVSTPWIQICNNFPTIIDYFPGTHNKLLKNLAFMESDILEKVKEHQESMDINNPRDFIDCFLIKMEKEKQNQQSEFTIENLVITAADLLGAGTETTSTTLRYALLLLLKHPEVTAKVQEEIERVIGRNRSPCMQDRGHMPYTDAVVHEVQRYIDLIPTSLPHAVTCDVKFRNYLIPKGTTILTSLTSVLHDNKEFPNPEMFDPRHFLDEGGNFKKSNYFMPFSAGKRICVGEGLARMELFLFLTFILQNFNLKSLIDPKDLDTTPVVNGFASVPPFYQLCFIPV
CYP2C19 act: human CYP2C19 activators, primary screen, biochemical, luminescence | 96,000 tested, under 10 active | activation factor at 5 µM | Cytochrome P450 2C19 (Homo sapiens), P33261 | recombinant CYP2C19, luciferin-H EGE luminescence; active compounds read high; 0 = fully inhibited enzyme, 1 = untreated enzyme;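 active = activation factor of at least 2 at 5 µM in the primary screen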;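 note: 0 = wells with 2.5 mM tranylcypromine and 1 = vehicle-only wells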
PostGolgi ctrl: growth inhibition of yeast control strain, primary screen, counter-screen for post-Golgi transport modulator project; efflux-deficient yeast background strain, growth absorbance A615, 16 h; inhibition, % at 10 µM; 5% of 98,000 active; AID 738, 2007
* = called active by the depositor; . = no result shown. Cut-off read from the data, not from the text of the source, unless noted: active = inhibition above about 30%; inactive = the rest.

SMILES | CYP2C9 activ | PostGolgi yeast | CYP2C9 inhib | CYP2C19 inh | CYP2C19 act | PostGolgi ctrl
O=C(CN1CCCC1)Nc1ccc(Oc2ccc(NC(=O)CN3CCCC3)cc2)cc1 | 0.9 | 2.5 | 6.0 | -0.8 | 1 | 0.1
Cc1[nH]nc(N=CC2=C(O)CC(c3ccco3)CC2=O)c1-c1ccccc1 (configuration not stated) | 0.4 | 3.6 | 60.7* | 28.4 | 0.7 | 45.4*
O=c1[nH]c2ccccc2nc1Cc1ccccc1 | 0.9 | -0.8 | 5.8 | 55.5* | 0.4 | 7.7
CNC(=O)c1cc2cccc(OC)c2oc1=O | . | 1.4 | . | . | . | 5.5
Cc1ccc(NC(=O)COn2nnc3ccc(S(=O)(=O)N(C)C)cc32)cc1F | 0 | -0.5 | 97.5* | 88.7* | 0.1 | 8.5
C=CCn1c(=O)c2c3c(sc2n2c(Nc4ccc(OC)cc4)nnc12)CCCC3 | 0.2 | 4.6 | 78.8* | 21.0 | 0.8 | 32.7*
CCCCNC(=O)Cn1c(=O)oc2cc(S(=O)(=O)N3CC(C)CC(C)C3)ccc21 (configuration not stated) | 0.4 | 1.6 | 56.6* | 11.6 | 0.9 | -1.4
N#CCCSCc1ccc(OCC(=O)O)cc1 | 1.3 | -2.2 | -34.9 | -9.6 | 1.1 | 11.5
CCC(C)Sc1nc2c(c(=O)[nH]c(=O)n2C)n1CCc1ccccc1 (configuration not stated) | . | -4.9 | . | . | . | 19.8
Cc1nc(NCc2ccco2)[nH]c(=O)c1CCC(C)C | 0.9 | -17.1 | 13.9 | 57.1* | 0.4 | 22.5
CCOc1ccc2[nH]c(=O)c(CN(Cc3cccnc3)C(=O)Nc3ccccc3OC)cc2c1 | 0.8 | -7.2 | 22.2 | 53.9* | 0.5 | 11.1
CCc1nnc(NC(=O)C2CCCN2S(=O)(=O)c2ccc(C)cc2)s1 (configuration not stated) | 0.4 | 0.2 | 64.7* | 22.6 | 0.8 | 7.9
CC(=O)Nc1ccc(Oc2cc(C#N)c(C#N)cc2N2CCOCC2)cc1 | 0.5 | -3.0 | 52.6* | 41.6 | 0.6 | 8.7
Cc1ccc2c(CN3CCCc4ccccc43)cc(=O)oc2c1C | 0.7 | 0.0 | 30.9 | 25.1 | 0.7 | 13.8
Nc1c(NCCN2CCOCC2)c2ccccc2oc1=O | 1.1 | -6.6 | -9.3 | 13.1 | 0.9 | 16.8
O=C(CCCC(=O)N1CCN(c2ccccc2F)CC1)N1CCN(c2ccccc2F)CC1 | 0.8 | 0.5 | 16.2 | 7.7 | 0.9 | 19.2
CC(=O)C1=C(c2ccccc2)NC(=O)NC1c1ccccc1OCC(=O)NCc1ccccc1 (configuration not stated) | 0.1 | 3.7 | 94.7* | 89.8* | 0.1 | 0.8
COc1c(Cl)cc(-c2noc(C)c2C(=O)NCc2ccccc2)cc1Cl | 1.3 | -1.3 | -26.9 | 22.3 | 0.8 | 10.2
Cc1cccc(OCC(=O)N/N=C\c2cc3c(cc2[N+](=O)[O-])OCO3)c1C | 0.5 | 0.0 | 48.3 | 19.2 | 0.8 | 13.2
CCOC(=O)c1[nH]c(C)c(/C(O)=C2\C(=O)C(=O)N(CCN(C)C)C2c2ccncc2)c1C (configuration not stated) | 0.8 | 2.3 | 20.8 | -4.6 | 1 | -2.4
Cc1ccc(-n2c(CSc3nc(C)cc(C)n3)nnc2SCC(=O)NCc2ccco2)cc1 | 0.6 | 0.8 | 41.4 | -0.7 | 1 | -10.2
CC(C)(C)NC(=O)CSc1nc2ccccc2n1-c1ccccc1 | 0 | 5.6 | 99.6* | 99.1* | 0 | 33.1*
Cn1c(SCC(=O)N2CCCCC2)nc2cccnc21 | 1 | -2.3 | -0.1 | 8.9 | 0.9 | 9.3
COc1ccc(C2CC(c3cc(Br)ccc3F)n3nnnc3N2)cc1 (configuration not stated) | 0.4 | 17.1 | 63.8* | 38.1 | 0.6 | 10.3
O=S1(=O)CCC(SCc2nc3sccn3c2Br)C1 (configuration not stated) | 1.2 | 9.2 | -21.0 | 41.9 | 0.6 | -3.0
SMILES | CYP2C9 activ | PostGolgi yeast | CYP2C9 inhib | CYP2C19 inh | CYP2C19 act | PostGolgi ctrl
Cc1cc(=O)n2nc(N3CCC(C(=O)NC(C)c4ccccc4)CC3)sc2n1 (configuration not stated) | 0.9 | -8.2 | 5.1 | -3.5 | 1 | 11.2
COc1ccc(CCNC(=O)Cc2cc(OCc3ccccc3)c(OC)cc2[N+](=O)[O-])cc1OC | 0.5 | -6.7 | 54.9* | 33.4 | 0.7 | 15.6
CCCC(=O)NCCCc1nc2ccccc2n1CC | 1.7 | -1.8 | -71.4 | -2.2 | 1 | 8.0
Cc1ccc(O)c(NC(=O)c2ccco2)c1 | 0.7 | 5.5 | 34.8 | 35.7 | 0.6 | 3.3
CC(C)C(=O)Nc1ccnc(-c2cccnc2)n1 | 0.6 | -2.1 | 42.1 | 75.9* | 0.2 | 4.0
C=CCCC(=O)Nc1nc(C)c(-c2csc(Nc3cccc(OC)c3)n2)s1 | 0.5 | -0.8 | 48.8 | 12.8 | 0.9 | 0.0
N#CC1=C(SCC(=O)c2ccc(Br)cc2)NC2=C(C(=O)CCC2)C1c1ccco1 (configuration not stated) | 0 | 13.7 | 98.8* | 99.2* | 0 | 15.4
O=c1[nH]c2c(c3c1CCCC3)CCCC2 | 1.1 | 0.9 | -5.3 | 3.6 | 1 | 5.8
O=C(Nc1ccc(N2CCOCC2)nc1)c1ccc(Cl)cc1 | 1.1 | -15.9 | -14.3 | -5.7 | 1.1 | 17.9
COc1ccccc1NC(=S)NCCc1c[nH]c2ccccc12 | 2.4* | 1.8 | -135.0 | 85.7* | 0.1 | -3.9
CC(C)CC(=O)NCc1ccc(F)cc1 | 0.9 | 0.2 | 13.2 | 22.3 | 0.8 | 7.4
O=C(COC(=O)CCCN1C(=O)c2ccccc2C1=O)Nc1ncc(Cl)cc1Cl | 0.4 | -8.2 | 57.1* | 54.0* | 0.5 | -1.8
CC1=C(C(=O)OCCOC(C)C)C(c2cc3c(cc2Br)OCO3)C2=C(CCCC2=O)N1 (configuration not stated) | 0.8 | -4.2 | 23.1 | 88.7* | 0.1 | 12.3
CCOc1ccc(NC(=O)N2CCC(n3nnc4cc(C)ccc43)CC2)cc1 | 0.4 | -4.2 | 59.7* | 88.6* | 0.1 | 7.1
COc1ccccc1CNC(=O)CC(NS(=O)(=O)c1ccc(C)cc1)c1ccco1 (configuration not stated) | 1.6 | -1.4 | -57.9 | 44.0 | 0.6 | 8.4
CCN(CC)C(=O)CN1C(=O)C2CC=C(Cl)CC2C1=O (configuration not stated) | 1 | -5.3 | -2.2 | 1.3 | 1 | 4.3
Cc1ccc(SCCNC(=O)CN2C(=O)c3ccccc3S2(=O)=O)cc1 | 0.2 | 9.5 | 79.3* | 61.3* | 0.4 | 0.9
CCCN(CCO)Cc1ccc(Br)cc1 | 1.1 | -3.1 | -14.8 | 11.8 | 0.9 | 10.0
CCC(=O)NC(=S)Nc1ccccc1OC | 0.9 | -6.2 | 14.1 | 39.4 | 0.6 | 9.4
O=C(Nc1cc(Oc2ccccc2)cc([N+](=O)[O-])c1)C12CC3CC(C1)CC(n1cnc(Cl)n1)(C3)C2 | 0.3 | 1.7 | 68.5* | 53.7* | 0.5 | 9.9
CCOC(=O)C1=CN(C)C=C(C(=O)OCC)C1c1ccsc1 | 0.6 | -2.8 | 39.8 | 43.5 | 0.6 | 16.1
